Results from PubChem BioAssay.
Activity calls are given as the source filed them.

Key:
[1] = compound effects on lung adenocarcinoma cell viability – A549, calcein-AM fluorescence, 48 h, basal, profiling panel (AID 1162); settings: higher = more signal
[2] = compound effects on differentiated 3T3-L1 adipocyte viability – cell-based, 3T3-L1 adipocytes, calcein-AM fluorescence, 48 h, basal, profiling panel (AID 1163); settings: 3T3-L1 adipocytes viability, higher = more signal
[3] = compound effects on hepatocellular carcinoma cell viability – HepG2, calcein-AM fluorescence, 48 h, basal, profiling panel (AID 1164); settings: higher = more signal
[4] = compound effects on multiple myeloma cell viability – MM1S, calcein-AM fluorescence, 48 h, basal, profiling panel (AID 1165); settings: higher = more signal;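 further: viability of MM1S multiple myeloma cells under basal unstimulated conditions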
[5] = calcein-AM signal in unstimulated myeloma cells – cell-based, calcein-AM fluorescence, 48 h, PK04 Diversity Set, profiling panel (AID 1166); settings: RPMI8226 myeloma viability, higher = more signal;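 further: cells grown under basal conditions without added stimulus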
[6] = JC-1 mitochondrial signal, unstimulated HepG2 cells – cell-based, JC-1 fluorescence, 24 h, 100 nL compound, profiling panel (AID 1167); settings: HepG2 mitochondrial potential, higher = more signal
[7] = JC-1 mitochondrial signal, unstimulated adipocytes – cell-based, JC-1 fluorescence, 3T3-L1 adipocytes, 24 h, 100 nL compound, profiling panel (AID 1168); settings: JC-1 mitochondrial fluorescence, higher = more signal, called active from +8 up or from −8 down
[8] = JC-1 mitochondrial signal, unstimulated myeloma cells – cell-based, JC-1 fluorescence, RPMI8226, 24 h, 100 nL compound, profiling panel (AID 1169); settings: JC-1 mitochondrial potential fluorescence, higher = more signal
[9] = JC-1 mitochondrial signal, unstimulated MM1S myeloma – cell-based, JC-1 fluorescence, 24 h, 100 nL compound, profiling panel (AID 1170); settings: MM1S mitochondrial potential, higher = more signal
[10] = resazurin metabolic signal in A549 cells – cell-based, resazurin fluorescence, 24 h, PK04 Diversity Set, profiling panel (AID 1171); settings: A549 viability, higher = more signal, called active from +8 up or from −8 down
Further: test concentration not given here.

Structure (SMILES)	z-score [1]	z-score [2]	z-score [3]	z-score [4]	z-score [5]	z-score [6]	z-score [7]	z-score [8]	z-score [9]	z-score [10]
O=C1C2C=CC(C(O)c3ccc(F)cc3)N(n3cnnc3)C2C(=O)N1Cc1ccccc1 (stereo not given)	-0.184	0.799	-1	-0.0875	-1.08	-0.518	-0.633 (inactive)	-0.0973	0.0911	-1.29 (inactive)
O=C1C=C(c2ccccc2)C(=O)c2ccc([C@H]3Oc4ccccc4S(=O)(=O)N4CCC[C@@H]34)cc21	-0.309	-0.319	-1.07	-3.23	-4.03	-3.82	-1.83 (inactive)	-1.23	-2.69	-0.602 (inactive)
CC(C)C[C@@H]1NC(=O)[C@@H]2C[C@H](C(=O)NCCCCCN)[C@H](c3ccc(O)cc3)N2C1=O	0.0318	0.484	-0.354	-0.0387	0.286	-0.502	-0.259 (inactive)	0.7	0.698	-0.676 (inactive)
CC1=C([C@H](O)CCc2ccccc2)[C@H](CO)[C@@H]2C(=O)N(C)C(=O)[C@@H]2C1	1.18	-0.371	-0.473	0.236	-0.245	-0.622	0.459 (inactive)	-0.0985	-0.279	-0.39 (inactive)
CCCC[C@@H]1C[C@H]1[C@@H](NC(=O)c1ccccc1)c1ccc(C(F)(F)F)cc1	-1.46	-0.999	-0.959	0.256	-0.372	0.494	-0.259 (inactive)	0.677	-1.24	-0.0143 (inactive)
Cc1ccc(S[C@]2(C(=O)NCCCN(C)C)CC(=O)N(C3CCCCC3)[C@@H]2c2ccc(CO)cc2)cc1	0.242	-0.148	-0.0685	-1.96	-0.0053	1.53	-0.112 (inactive)	-0.151	-0.528	1.06 (inactive)
[N-]=[N+]=Nc1ccccc1[C@H]1OC(c2ccc(OCCCO)cc2)=N[C@@]1(CCS(=O)(=O)c1ccccc1)C(=O)NCCN1CCOCC1	0.101	-0.223	0.0355	-0.387	-0.161	0.816	-0.374 (inactive)	0.184	-0.691	1.22 (inactive)
COc1cc2c(cc1O)C(C)N(Cc1ccc([N+](=O)[O-])o1)CC2 (stereo not given)	0.687	0.831	-0.963	-1.21	-0.867	-2.09	-0.741 (inactive)	0.105	-0.208	-0.0799 (inactive)
C=C(/C(=C/C[C@H](OC(C)=O)c1cccc(OCCO)c1)c1cnc2ccccc2c1)C(C)C	0.336	0.811	0.0181	-0.861	0.0738	1.28	0.224 (inactive)	0.649	-0.105	0.236 (inactive)
CN(C)CCCNC(=O)[C@@]1(c2ccc([N+](=O)[O-])cc2)CC(=O)N(CC23CC4CC(CC(C4)C2)C3)[C@@H]1c1ccc(CO)cc1I	-4.27	-0.0899	-5.25	-3.97	-4.15	-2.77	1.94 (inactive)	-0.913	-2.37	-7.13 (inactive)
C[N+](C)(C)CCCC[C@@H]1NC(=O)[C@H]2C[C@@H](C(=O)NCCCCCCN)[C@@H](c3ccc(O)cc3)N2C1=O	0.811	0.629	0.38	-1.39	0.135	1.28	0.367 (inactive)	-0.0466	0.596	0.169 (inactive)
C=CC[C@]1(C(=O)NCCN2CCOCC2)N=C(c2ccc(OCCCO)cc2)O[C@H]1c1ccccc1CN=[N+]=[N-]	0.779	0.885	0.187	0.81	-0.221	2.76	0.0141 (inactive)	-1.08	-0.244	1.2 (inactive)
CC(C)N1C(=O)c2ccccc2[C@@H](C(=O)NC2CC2)[C@@H]1c1ccc(CO)cc1	0.798	0.774	0.476	-0.0123	0.282	0.507	0.319 (inactive)	0.108	0.0665	0.743 (inactive)
[N-]=[N+]=NCc1ccccc1[C@@H]1OC(c2ccc(OCCCO)cc2)=N[C@]1(CCS(=O)(=O)c1ccccc1)C(=O)NCC(O)CO (stereo not given in full)	1.3	0.273	1.4	0.481	1.67	-0.142	0.0693 (inactive)	-0.0493	-0.198	-0.911 (inactive)
COc1ccc([Si](C)(C)[C@@H]2[C@@H](CC(=O)N(CCO)Cc3ccccc3)O[C@]3(C(=O)N(Cc4cccc(N5C(=O)c6cccc7cccc5c67)c4)c4ccccc43)[C@H]2C)cc1	-1.32	1.43	-1.12	-1.48	-3.72	0.641	2.03 (inactive)	-1.02	-1.4	-0.999 (inactive)
CCOC(=O)C[C@H]1[C@H](OC(=O)c2cc3ccccc3oc2=O)[C@@H](NC(=O)Cc2ccc(OC)cc2)c2cc(OCCCO)ccc2N1C(=O)c1ccc2ccccc2n1	0.167	0.66	0.493	-0.171	0.865	-0.917	-0.0891 (inactive)	-0.265	0.429	-0.341 (inactive)
